# The entries come from a sample that favours the strongest signals as a whole.
# Tests used:
# Assay in all cases: glycan array binding signal (z-score within array); higher = stronger binding
# Settings in all cases: glycan notation: IUPAC condensed, linker removed
# [1] = target: Fuc(a1-2)Gal(b1-3)GalNAc
# Summary of the method: (§1)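 Glycan array data were curated from 3228 arrays in the Consortium for Functional Glycomics database and kept only where the protein sequence was available. Glycan names were converted to IUPAC-condensed notation, and columns mapping to the same glycan were averaged. The binding signal is a within-array Z-score, averaged across arrays of the same protein sequence at different concentrations or buffers and across linkers. Negative Z-scores can be read as non-binding.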
# [2] = target: Fuc(a1-2)Gal(b1-3)GalNAc(b1-3)Gal
# Summary of the method: as §1
# [3] = target: Fuc(a1-2)Gal(b1-3)GlcNAc(b1-3)[Fuc(a1-3)[Gal(b1-4)]GlcNAc(b1-6)]Gal(b1-4)Glc
# Summary of the method: as §1
# [4] = target: Fuc(a1-2)Gal(b1-4)GlcNAc(b1-3)Gal(b1-4)GlcNAc(b1-3)Gal(b1-4)GlcNAc
# Summary of the method: as §1
# [5] = target: Fuc(a1-2)Gal6S(b1-4)Glc
# Summary of the method: as §1
# [6] = target: Gal(a1-3)Gal(b1-3)[Fuc(a1-4)]GlcNAc(b1-2)Man(a1-3)[Gal(a1-3)Gal(b1-3)[Fuc(a1-4)]GlcNAc(b1-2)Man(a1-6)]Man(b1-4)GlcNAc(b1-4)GlcNAc
# Summary of the method: as §1
# [7] = target: Gal(b1-3)Gal(b1-4)GlcNAc(b1-2)Man(a1-3)[Gal(b1-3)Gal(b1-4)GlcNAc(b1-2)Man(a1-6)]Man(b1-4)GlcNAc(b1-4)GlcNAc
# Summary of the method: as §1
# [8] = target: Gal(b1-3)GalNAc(b1-3)Gal(a1-4)Gal(b1-4)Glc
# Summary of the method: as §1
# [9] = target: Gal(b1-3)GalNAc(b1-4)Gal(b1-4)Glc
# Summary of the method: as §1
# [10] = target: Gal(b1-4)GlcNAc(a1-6)Gal(b1-4)GlcNAc
# Summary of the method: as §1
# [11] = target: Gal(b1-4)GlcNAc(b1-2)Man(a1-3)Man(b1-4)GlcNAc(b1-4)GlcNAc
# Summary of the method: as §1
# [12] = target: Gal(b1-4)GlcNAc(b1-2)[Gal(b1-4)GlcNAc(b1-4)]Man(a1-3)[Gal(b1-4)GlcNAc(b1-2)Man(a1-6)]Man(b1-4)GlcNAc(b1-4)GlcNAc
# Summary of the method: as §1
# [13] = target: Gal(b1-4)GlcNAc(b1-2)[Gal(b1-4)GlcNAc(b1-4)]Man(a1-3)[Gal(b1-4)GlcNAc(b1-2)[Gal(b1-4)GlcNAc(b1-6)]Man(a1-6)]Man(b1-4)GlcNAc(b1-4)GlcNAc
# Summary of the method: as §1
# [14] = target: Gal3S(b1-3)GlcNAc
# Summary of the method: as §1
# [15] = target: Gal3S(b1-4)GlcNAc6S
# Summary of the method: as §1
# [16] = target: Gal3S(b1-4)[Fuc(a1-3)]Glc6S
# Summary of the method: as §1
# [17] = target: GalNAc(a1-3)GalNAc
# Summary of the method: as §1
# [18] = target: Glc(b1-6)Glc
# Summary of the method: as §1
# [19] = target: GlcA(b1-3)GlcNAc
# Summary of the method: as §1
# [20] = target: GlcNAc(a1-4)Gal(b1-4)GlcNAc(b1-3)Gal(b1-4)Glc
# Summary of the method: as §1
# [21] = target: GlcNAc(b1-6)GalNAc
# Summary of the method: as §1
# [22] = target: Neu5Ac(a2-3)Gal(b1-3)GalNAc6S
# Summary of the method: as §1
# [23] = target: Neu5Ac(a2-3)Gal(b1-3)GlcNAc(b1-3)Gal(b1-4)GlcNAc
# Summary of the method: as §1
# [24] = target: Neu5Ac(a2-3)Gal(b1-3)GlcNAc6S
# Summary of the method: as §1
# [25] = target: Neu5Ac(a2-3)Gal(b1-4)GlcNAc(b1-2)Man(a1-3)[GlcNAc(b1-2)Man(b1-4)GlcNAc(b1-2)Man(a1-6)]Man(b1-4)GlcNAc(b1-4)GlcNAc
# Summary of the method: as §1
# [26] = target: Neu5Ac(a2-3)Gal(b1-4)[Fuc(a1-3)]GlcNAc(b1-6)[Gal(b1-3)]GalNAc
# Summary of the method: as §1
# [27] = target: Neu5Ac(a2-3)Gal6S(b1-4)[Fuc(a1-3)]GlcNAc
# Summary of the method: as §1
# [28] = target: Neu5Ac(a2-3)GalNAc(b1-4)GlcNAc
# Summary of the method: as §1
# [29] = target: Neu5Ac(a2-3)[GalNAc(b1-4)]Gal(b1-4)Glc
# Summary of the method: as §1
# [30] = target: Neu5Ac(a2-6)Gal
# Summary of the method: as §1
# [31] = target: Neu5Ac(a2-6)Gal(b1-4)GlcNAc(b1-3)Gal(b1-3)GlcNAc
# Summary of the method: as §1
# [32] = target: Neu5Ac(a2-6)Gal(b1-4)GlcNAc6S
# Summary of the method: as §1
# [33] = target: Neu5Ac(a2-8)Neu5Ac(a2-8)Neu5Ac
# Summary of the method: as §1
# [34] = target: Neu5Ac9Ac(a2-6)Gal(b1-4)GlcNAc
# Summary of the method: as §1
binder,measurement,setting,value
Gal 1 (Canis lupus) (protein) MACGLVASNLSLKPGQCLRVQCEVVPEAKSFVLNLGKDGDNLCLHFNPRFEAHGDVNTIVCNSKDGGAWGEELRESAFPFQPGTVTEVCISFDQADLTIKLPDGYTFKFPNRLNLEAISYLAADGDMKIKCLAFD,glycan array binding signal (z-score),[1],-0.289
same,glycan array binding signal (z-score),[2],-0.33
same,glycan array binding signal (z-score),[3],0.066
same,glycan array binding signal (z-score),[4],0.432
same,glycan array binding signal (z-score),[5],-0.234
same,glycan array binding signal (z-score),[6],-0.274
same,glycan array binding signal (z-score),[7],6.47
same,glycan array binding signal (z-score),[8],-0.328
same,glycan array binding signal (z-score),[9],-0.297
same,glycan array binding signal (z-score),[10],2.97
same,glycan array binding signal (z-score),[11],1.75
same,glycan array binding signal (z-score),[12],5.5
same,glycan array binding signal (z-score),[13],6.78
same,glycan array binding signal (z-score),[14],3.33
same,glycan array binding signal (z-score),[15],4.69
same,glycan array binding signal (z-score),[16],-0.286
same,glycan array binding signal (z-score),[17],-0.323
same,glycan array binding signal (z-score),[18],-0.343
same,glycan array binding signal (z-score),[19],-0.294
same,glycan array binding signal (z-score),[20],-0.318
same,glycan array binding signal (z-score),[21],-0.33
same,glycan array binding signal (z-score),[22],-0.333
same,glycan array binding signal (z-score),[23],1.66
same,glycan array binding signal (z-score),[24],-0.31
same,glycan array binding signal (z-score),[25],3.31
same,glycan array binding signal (z-score),[26],-0.244
same,glycan array binding signal (z-score),[27],-0.322
same,glycan array binding signal (z-score),[28],-0.307
same,glycan array binding signal (z-score),[29],-0.292
same,glycan array binding signal (z-score),[30],-0.257
same,glycan array binding signal (z-score),[31],-0.32
same,glycan array binding signal (z-score),[32],-0.332
same,glycan array binding signal (z-score),[33],-0.324
same,glycan array binding signal (z-score),[34],-0.303
